Holding throughout (experiment): NCI-60 one-dose screen, 48 h (100 = growth as untreated, 0 = no growth, -100 = all killed)
Holding throughout (conditions): 10 µM unless noted

Assay [1] has as its system EKVX NSCLC.
In assay [2] the test system is SN12C renal.
Assay [3] deals with UO-31 renal.
Assay [4] deals with TK-10 renal.
The test system of assay [5] is ACHN renal.
Assay [6] deals with A498 renal.
Assay [7] concerns CCRF-CEM leukemia.
The subject of assay [8] is MOLT-4 leukemia.
Assay [9] relates to SR leukemia.
The test system of assay [10] is RPMI-8226 leukemia.
Assay [11] concerns OVCAR-5 ovarian.
For assay [12], the system named is OVCAR-4 ovarian.
Assay [13] deals with SK-OV-3 ovarian.
The test system of assay [14] is IGROV1 ovarian.
Assay [15] has as its system HS 578T breast.
Assay [16] concerns T-47D breast.
Assay [17] concerns CAKI-1 renal.
In assay [18] the test system is OVCAR-8 ovarian.
Assay [19] deals with NCI/ADR-RES ovarian.
The subject of assay [20] is OVCAR-3 ovarian.

From PubChem BioAssay (NCI) come the findings set out here.

This is part of a sample that, as a whole, favours compounds with a hit. Of some 83,000 tested, about 20% had one in any assay.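 How to read the values: 0–100, growth inhibition (40 = 60% inhibited); 0, no net growth; -100 to 0, cell death (-40 = 40% of starting cells died; -100 = all dead).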 Unmarked numbers belong to inactive results. Calls of active or inactive are those of the source. How the source made its calls: active means growth percent below 10; inactive means the rest.

As for `COC1CCN(Cc2ccc3c(NNC(=O)c4cnccn4)nc4cc(F)ccc4n23)C1` (stereo not drawn), the growth in assay [1] was 29.9%; in assay [2] it was 24.1%; in assay [3], 18.6%; in assay [4] it was 40.8%; in assay [5], 14.1%; in [6], 30.6%. The growth was 1.87% (active) in assay [7]; 8.05% (active) in [8]; 1.51% (active) in [9]; 20.2% in assay [10]; 49.9% in [11]; 21% in [12]. Besides, the growth in [13] was 38.1%; in assay [14] it was 24.2%; in assay [15], 68.5%; in assay [16], 24.2%.
As to `Nc1c(C(=O)Nc2ccc(C(F)(F)F)cc2)sc2nc(-c3cnccn3)cc(-c3cccs3)c12`, the growth in [1] is 76.1%; in [2], 94.9%; in assay [3], 59.5%; in assay [4], 174%; in assay [5], 43.3%; in assay [17], 16.2%. Further, the growth in assay [7] was 84.7%; in [8], 75.7%; in [9], 66.3%; in assay [10], 72.2%; in [18] it was 66.7%; in [11], 102%. Moreover, the growth in [12] is 63.5%; in [13], 88.1%; in [14], 83.9%; in assay [15], 70.3%; in assay [19], 78.2%; in assay [16] it was 90.3%.
With `Nc1cc(-c2c[nH]c3ccccc23)nc2cc(-c3c[nH]c4ccccc34)nn12`, the growth was 74.5% in assay [1]; 73% in assay [2]; 44.2% in assay [3]; 89.4% in assay [4]; 51.6% in assay [5]; 42.3% in assay [6]. For the same molecule, the growth in assay [7] was 45.4%; in [8] it was 34%; in [9] it was 14%; in assay [10], 35.9%; in assay [18], 64.3%; in assay [11], 51%. In addition, the growth was 65.1% in [12]; 139% in assay [13]; 57.2% in assay [14]; 81.1% in assay [15]; 59% in assay [19]; 68.7% in assay [16].
For `Cc1cccc(/C=C/c2nn3c(-c4ccco4)nnc3s2)c1`, the growth in [1] was 81.3%; in assay [2], 94.8%; in assay [3], 83.7%; in assay [4], 101%; in assay [5] it was 102%; in [6], 77.5%. The growth in [7] was 99.4%; in assay [8] it was 104%; in assay [9], 79%; in assay [10], 100%; in [18] it was 100%; in [11] it was 98.2%. Also, the growth in assay [12] is 98.7%; in assay [13], 114%; in assay [14], 98.6%; in assay [20], 110%; in [15] it was 106%; in assay [16], 89.2%.
Take `Cn1ccnc1C(=O)/C=C/c1ccc(NC(=O)Nc2ccc(Cl)cc2)cc1`: the growth in assay [1] was 91.7%; in assay [2] it was 87.5%; in assay [3] it was 97.7%; in [4], 131%; in assay [5], 88.4%; in [17], 69.6%. In addition, the growth is 62.9% in assay [7]; 57.5% in assay [8]; 32.6% in assay [9]; 63.2% in [10]; 81.9% in assay [18]; 110% in assay [11]. In addition, the growth in assay [12] was 76.3%; in assay [13] it was 84.3%; in assay [14], 96.7%; in assay [15], 77%; in assay [19], 76.2%; in assay [16], 62.7%.
As to `C#Cc1nc(C2=C(C)C(O)CC2)cs1` (stereo not drawn), the growth is 113% in assay [1]; 101% in [2]; -66.1% (active) in [3]; 151% in [4]; 94.7% in [5]; 110% in assay [17]. Moreover, the growth in assay [7] was 102%; in [8], 95.1%; in assay [9], 78.7%; in assay [10], 97.4%; in assay [18], 107%; in assay [11], 120%. In addition, the growth in assay [12] was 115%; in assay [14] it was 5.36% (active); in assay [20], 120%; in [15] it was 104%; in [16], 92%.
Turning to `Cn1c(SCC(=O)Nc2ccc(-c3nc4ccc([N+](=O)[O-])cc4[nH]3)cc2)nc2ccccc2c1=O`, the growth in assay [1] was 84.5%; in assay [2], 91.1%; in [3] it was 84.7%; in assay [4], 132%; in assay [5], 65.6%; in assay [17] it was 45.9%. Moreover, the growth in assay [7] is 86.8%; in [8], 77.5%; in [9], 82.4%; in assay [10], 94.7%; in [18] it was 77.8%; in assay [11], 96%. Further, the growth in assay [12] is 67.5%; in [14], 75.9%; in assay [20], 90.6%; in assay [15] it was 81.5%; in [19], 88.9%; in assay [16], 72.1%.
Turning to `COc1ccc(/C=C2\SC(=Nc3cc(C)on3)NC2=O)cc1`, the growth was 89.7% in [1]; 100% in [2]; 85.5% in assay [3]; 106% in [4]; 106% in [5]; 96.6% in [17]. Besides, the growth in assay [7] was 101%; in assay [8] it was 100%; in assay [9] it was 98.9%; in [10], 98.2%; in assay [11], 97.6%; in [12], 109%. The growth in assay [13] is 113%; in assay [14] it was 99.2%; in assay [20] it was 116%; in assay [15], 96.9%; in assay [19] it was 98.6%; in assay [16] it was 104%.
For the molecule `O=C1Nc2ccccc2Oc2ccc(S(=O)(=O)CC3CO3)cc21` (stereo not drawn), the growth in assay [1] is 75.2%; in [2] it was 71.5%; in assay [3], 65.9%; in assay [4] it was 91.6%; in assay [5], 46.4%; in assay [6], 102%. The growth in [7] is 25.7%; in assay [8], 42.8%; in [9], 0.309% (active); in assay [10], 44.9%; in assay [18], 64.3%; in assay [11] it was 85.5%. Also, the growth is 70.1% in [12]; 62.3% in [14]; 60.6% in assay [15]; 98.2% in [19]; 47.5% in [16].
